Data published in PubChem BioAssay (NCI).
“And” between values parts separate entries of the source, which are not always exact repeats. Identical values can stand only once. The panel holds about 83,000 compounds, 20% with a hit somewhere; the sample as a whole holds those more often.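 Results are percent growth after 48 hours of single-concentration exposure. 100 means growth as in untreated cells, lower positive values show inhibition; negative values down to -100 show cell death.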 The source made the active and inactive calls. The calls were made as follows: active = growth percent below 10; inactive = the rest.

Tests used:
Experiment in all cases: NCI-60 one-dose screen, 48 h (100 = growth as untreated, 0 = no growth, -100 = all killed)
Settings in all cases: 10 µM unless noted
[1] = tested on: NCI/ADR-RES ovarian
[2] = tested on: T-47D breast
[3] = tested on: BT-549 breast
[4] = tested on: MDA-MB-435 melanoma
[5] = tested on: SW-620 colon
[6] = tested on: MCF7 breast
[7] = tested on: HCT-116 colon
[8] = tested on: HCC-2998 colon
[9] = tested on: KM12 colon

Row | SMILES | growth [1] | growth [2] | growth [3] | growth [4] | growth [5] | growth [6] | growth [7] | growth [8] | growth [9]
1 | Clc1ccc(COC(Cn2ccnc2)c2ccc(Cl)cc2Cl)c(Cl)c1 (stereo not drawn) | 21.7% (inactive) and -21.9% (active) | 46.4% (inactive) and 36.5% (inactive) | 51.8% (inactive) and 40.9% (inactive) | 8.47% (active) and 20.5% (inactive) | 58.3% (inactive) and 62.2% (inactive) | 39.3% (inactive) and 35% (inactive) | 14.6% (inactive) and 16.1% (inactive) | 47.4% (inactive) | 40.2% (inactive) and 43.2% (inactive)
2 | C#COc1cccc(Nc2ncnc3cc(NC(=O)CF)ccc23)c1 | 35.3% [6.25 µM] (inactive) | 40.9% [6.25 µM] (inactive) | 28% [6.25 µM] (inactive) | -34.2% [6.25 µM] (active) | 25.8% [6.25 µM] (inactive) | 30.6% [6.25 µM] (inactive) | 19% [6.25 µM] (inactive) | 63.8% [6.25 µM] (inactive) | 28.6% [6.25 µM] (inactive)
3 | CO[C@H]1[C@H](O[C@@H]2C[C@@H]3C/C=C/C(=O)O[C@@H](CO)C[C@H](O)[C@@H]4C[C@H](C)[C@H](C/C=C\C=C\[C@H](C)C[C@H](C2)O3)O4)O[C@@H](C)[C@H](O)[C@H]1O | 55.8% (inactive) | 20.8% (inactive) | 53.9% (inactive) | 64.3% (inactive) | 76.6% (inactive) | 29.1% (inactive) | 57% (inactive) | 53.6% (inactive) | 68.1% (inactive)
4 | CC12CCC3C4CCC(=O)C=C4CCC3C1CC1CC(=O)OC12 (stereo not drawn) | 101% (inactive) | 101% (inactive) | 107% (inactive) | 112% (inactive) | 102% (inactive) | 98.7% (inactive) | 97.1% (inactive) | 110% (inactive) | 96% (inactive)
5 | C[C@]12CC[C@@H](OC(=O)N(CCCl)N=O)C[C@@H]1CC[C@@H]1[C@@H]2CC[C@]2(C)C(=O)CC[C@@H]12 | 42.9% (inactive) | 33.8% (inactive) | 76.8% (inactive) | 64.5% (inactive) | 52.9% (inactive) | 29.9% (inactive) | 47.5% (inactive) | 53.6% (inactive) | 24.5% (inactive)
6 | CCCCCCCCCCCCCCCCCC1OCC(COC(=O)O[C@@H](C(=O)O[C@H]2C[C@@]3(O)[C@@H](OC(=O)c4ccccc4)[C@@H]4[C@]5(OC(C)=O)CO[C@@H]5C[C@H](O)[C@@]4(C)C(=O)[C@H](OC(C)=O)C(=C2C)C3(C)C)[C@@H](NC(=O)c2ccccc2)c2ccccc2)O1 (stereo partly drawn) | 103% (inactive) | 32.9% (inactive) | 58.8% (inactive) | -71.2% (active) | 39.6% (inactive) | 18.3% (inactive) | 18.2% (inactive) | 32% (inactive) | 14.3% (inactive)
7 | C[N+]1(CC#CC[N+]2(C)CCCC2)CCCC1 | 102% (inactive) | 108% (inactive) | 101% (inactive) | 104% (inactive) | 107% (inactive) | 95.5% (inactive) | 98.4% (inactive) | 110% (inactive) | 102% (inactive)
8 | Oc1cc(Cl)ccc1Oc1ccc(Cl)cc1Cl | 7.74% (active) | 17.9% (inactive) | 8.8% (active) | 15.1% (inactive) | 21% (inactive) | 19.3% (inactive) | 6.58% (active) | 105% (inactive) | 21.9% (inactive)
9 | COc1cc(/C=C\[N+](=O)[O-])ccc1OCc1ccccc1 | 69.2% (inactive) | 49% (inactive) | 37.2% (inactive) | 20% (inactive) | 47.4% (inactive) | 9.62% (active) | 1% (active) | -70.4% (active) | 23.6% (inactive)
10 | CSc1cc(/C=C(\C)[C@@H]2C[C@@H]3O[C@]3(C)CCC[C@H](C)[C@H](O)[C@@H](C)C(=O)C(C)(C)[C@@H](O)CC(=O)O2)n(CCNC(=O)OC(C)(C)C)n1 | 40.4% (inactive) | 66.2% (inactive) | 71.4% (inactive) | -19.8% (active) | 31.3% (inactive) | 33.3% (inactive) | 26.7% (inactive) | 54.7% (inactive) | 23.1% (inactive)
11 | CC(=O)OC1CC2(O)C(CCC3(C)C(c4ccc(=O)oc4)CCC32O)C2(C)CCC(OC3OC(CO)C(O)C(O)C3O)C=C12 (stereo not drawn) | -61.6% (active) | -9.39% (active) | -85.4% (active) | -90.2% (active) | -67.4% (active) | -23.4% (active) | -94.3% (active) | -63.3% (active) | -97.8% (active)
12 | CCC(Br)(CC)C(=O)NC(N)=O | 116% (inactive) | 101% (inactive) | 108% (inactive) | 102% (inactive) | 110% (inactive) | 94.6% (inactive) | 93% (inactive) | 105% (inactive) | 104% (inactive)
